From PubChem BioAssay AID1986 (Sanford-Burnham Center for Chemical Genomics, 2009)
Screen size: about 290,000 compounds; about 890 (0.31%) were called active. Cut-off read from the data, not from the text of the source: active = inhibition mostly above about 52% (no sharp cut-off); inactive = mostly below about 76%. The entries come from a sample that favours actives as a whole.

Experiment: cell-free HIV fusion peptide-binding blockers – biochemical, uHTS, fluorescence dequenching, primary screen (AID 1986)
Settings: 30 min, stronger effect = higher value
[1] = measured here: repeat confirmation average inhibition, at 18.6 µM

Row | SMILES | inhibition (at 20 µM) | inhibition [1] [%]
1 | CCOc1cc(/C=N/NC(=O)Cc2ccc(C(F)(F)F)cc2[N+](=O)[O-])c(Br)cc1OC | 0.7% (inactive) | 
2 | COC(=O)c1ccc(N)cc1O | -0.9% (inactive) | 
3 | CCCCc1ccc(-c2csc(/C(C#N)=C/c3ccco3)n2)cc1 | 49.9% (inactive) | 
4 | COc1ccc(C(=O)N/N=C/c2sc3ccccc3c2O)cc1 | 34.9% (inactive) | 
5 | C=CCN=C1S/C(=C\c2ccc(N(C)C)cc2)C(=O)N1CC=C | 2.1% (inactive) | 
6 | CCCCc1ccc(-c2csc(/C(C#N)=C\c3ccco3)n2)cc1 | 58.3% (active) | 
7 | COc1ccccc1OCCNC(=O)C1CCCCC1 | -0.2% (inactive) | 
8 | Clc1ccccc1OCCN1CCC(Cc2ccccc2)CC1 | -0.6% (inactive) | 
9 | NC(=S)Nc1ccc(Cl)cc1Cl | -1.7% (inactive) | 
10 | CC1=CSC2=NC(=O)/C(=C\c3cccn3-c3ccccc3)C(=N)N12 | 8.7% (inactive) | 
11 | C=CCOc1ccc(C2/C(=C(\O)c3ccc4c(c3)OCCO4)C(=O)C(=O)N2CCCN2CCOCC2)cc1 (configuration not stated) | -1.6% (inactive) | 
12 | C/C(=N\NC(=O)c1c[nH]c2ccccc12)c1ccc(C)o1 | 0.2% (inactive) | 
13 | O=C(Nc1sc2c(c1C(=O)O)CCC2)c1ccccc1 | 12.1% (inactive) | 
14 | COc1ccc(/C=N/NC(=O)c2cccc([N+](=O)[O-])c2)cc1OC(=O)c1ccc(C)cc1 | -0.7% (inactive) | 
15 | Cc1ccc(N2NC(=O)/C(=C/c3ccc(-c4ccc(Cl)c(C(=O)O)c4)o3)C2=O)cc1 | 29.4% (inactive) | 
16 | O=C(O)CCc1cc(I)c(Oc2ccc(O)c(I)c2)c(I)c1 | 75.1% (active) | 
17 | Clc1ccc(Cc2noc(-c3cccs3)n2)cc1 | 1.2% (inactive) | 
18 | Cc1ccc(C(=O)C2=C(O)C(=O)N(Cc3ccco3)C2c2cccc(Cl)c2)o1 (configuration not stated) | 25.7% (inactive) | 
19 | Cc1ccc(-c2[nH]c(-c3ccc(C(=O)O)cc3)nc2-c2ccccc2)cc1 | 61.6% (inactive) | 27.3
20 | CCOc1ccc2cc(C(=O)NCc3ccccc3)c(=N)oc2c1 | 0.1% (inactive) | 
21 | CC(=O)Nc1ccc(C(=O)/C=C/c2ccco2)cc1 | 36% (inactive) | 
22 | CCOc1ccccc1N(CC(=O)NCCc1ccccc1)C(=O)CCC(=O)Nc1ccccn1 | 0% (inactive) | 
23 | COc1ccc(C)cc1S(=O)(=O)NC1CCCCCC1 | -1.6% (inactive) | 
24 | O=C(O)c1ccc(-n2cccc2/C=C2/SC(=O)N(CC(=O)N3CCCC3)C2=O)cc1 | 33.4% (inactive) | 
25 | COc1ccc(O)c(/C=C2/SC(=S)N(Cc3ccccc3)C2=O)c1 | 68.8% (active) | 51

Row | SMILES | inhibition (at 20 µM) | inhibition [1] [%]
26 | CCOC(=O)/C(C#N)=C/c1ccc(-c2ccsc2C(=O)OC)o1 | 61.4% (active) | 
27 | COc1ccc(OC)c(CCNC(=O)c2ccc3c(c2)N(Cc2ccc(F)cc2)CCS3)c1 | -0.6% (inactive) | 
28 | CO/N=C(\c1nonc1N)N1CCN(c2ccc(Cl)cc2[N+](=O)[O-])CC1 | -0.3% (inactive) | 
29 | CC1=C(C#N)c2nc(N)c(C#N)c(C)c2/C1=C\c1ccc(-c2ccccc2C(=O)O)o1 | 56.8% (active) | 
30 | CCCn1cc(CN2CCC(Cc3cccc(F)c3)(C(=O)OCC)CC2)c(C)n1 | -3.2% (inactive) | 
31 | Cc1ccn2c(Nc3ccc4c(c3)OCO4)c(-c3ccccn3)nc2c1 | 114% (active) | 
32 | CC(=O)c1cc(NC(=O)c2ccc(C)cc2)c(=O)oc1/C=C/N(C)C | 25.7% (inactive) | 
33 | COc1cc(/C=C2\S/C(=N/S(=O)(=O)Cc3ccccc3)NC2=O)c([N+](=O)[O-])cc1OC | 25.9% (inactive) | 
34 | Cc1c(NC(=O)c2ccc(Cl)s2)c(=O)n(-c2ccccc2)n1C | 0.5% (inactive) | 
35 | CCNC(=S)NS(=O)(=O)c1ccc(C)cc1 | -1.7% (inactive) | 
36 | COc1ccccc1C(=O)C1CCCN(C(=O)c2cc(CC(C)C)nc(C)n2)C1 (configuration not stated) | -0.9% (inactive) | 
37 | COc1cnc(N(C)C)nc1Sc1cccc(Cl)c1 | 1.2% (inactive) | 
38 | Cc1nn(-c2ccc3ccccc3c2)c(=O)c2ccccc12 | 0% (inactive) | 
39 | O=C(CCN1C(=O)c2ccc([N+](=O)[O-])cc2C1=O)Nc1nccs1 | -0.3% (inactive) | 
40 | COc1cc(/C=N/NC(=O)c2cccc(S(=O)(=O)N3CCCCC3)c2)cc(Br)c1O | 1.7% (inactive) | 
41 | CC(C)NC(=O)/C(C#N)=C/c1ccc(N(C)C)o1 | 82.3% (active) | 64.2
42 | CCCCC(=O)Nc1nn(C)c2nc3c(C)cccc3cc12 | 0.6% (inactive) | 
43 | COc1cc(/C=C2/SC(=Nc3ccc(O)cc3)NC2=O)cc(OC)c1O | -2.4% (inactive) | 
44 | Cc1cc(/C=C2\SC(=S)N(Cc3ccco3)C2=O)c(C)n1-c1cccnc1 | 53.6% (active) | 94.4
45 | CCCN(CCC)S(=O)(=O)c1ccc(C(=O)OCCN2C(=O)c3cccc4c(N5CCOCC5)ccc(c34)C2=O)cc1 | 63.4% (active) | 
46 | COc1ccc(N=C2NC(=O)CS2)c([N+](=O)[O-])c1 | -1.1% (inactive) | 
47 | COc1ccccc1S(=O)(=O)Cc1ccc(C(=O)NCc2ccco2)o1 | 1.6% (inactive) | 
48 | CCC1=NN2C(=N)/C(=C\c3cccn3-c3ccc(Cl)cc3)C(=O)N=C2S1 | 30.5% (inactive) | 
49 | COC(=O)c1sc2ccccc2c1NC(=O)c1ccc(S(=O)(=O)N2CC(C)CC(C)C2)cc1 (configuration not stated) | -1.5% (inactive) | 
50 | CN(C)C(=O)c1ccc(-c2cc(C(F)(F)F)nn2C)s1 | -1.2% (inactive) | 

Row | SMILES | inhibition (at 20 µM) | inhibition [1] [%]
51 | Cc1ccc(N=C2NC(=O)S/C2=C\c2ccco2)cc1 | 47.8% (inactive) | 
52 | COCCN(CCOC)Cc1c(O)ccc2c1O/C(=C\c1ccc(C)o1)C2=O | 27.4% (inactive) | 
53 | CCOc1ccc(-c2nn(-c3ccccc3)cc2/C=C2\SC(=S)N(Cc3ccco3)C2=O)cc1 | 17.3% (inactive) | 
54 | COc1ccc(CN2C(=O)/C(=C/c3ccc(-c4ccc(Cl)c(C(=O)O)c4)o3)SC2=S)cc1 | 139% (inactive) | 
55 | O=C(/C=C/c1ccc([N+](=O)[O-])cc1)Nc1cccc(C(=O)Nc2ccccc2C(=O)O)c1 | 54.1% (active) | 
56 | O=C1CCN(Cc2ccccc2)CCN1[C@H](CO)c1ccccc1 | 1.5% (inactive) | 
57 | Cc1ccc(/C=C2\SC(=S)N(/N=C/c3cc([N+](=O)[O-])ccc3O)C2=O)o1 | 82.2% (active) | 
58 | Cc1ccc(-c2nc(C=Nc3ccccc3)c(O)o2)cc1 | -1.7% (inactive) | 
59 | COc1ccc(CCn2c(=N)c(S(=O)(=O)c3ccc(Cl)cc3)cc3c(=O)n4ccccc4nc32)cc1 | 195% (inactive) | 
60 | O=C(OCCN1C(=O)c2cccc3c(N4CCOCC4)ccc(c23)C1=O)c1ccc(Cl)cc1 | 149% (inactive) | 
61 | O=S(=O)(NCc1ccccc1F)NCc1ccccc1F | -1.9% (inactive) | 
62 | Cc1ccc(/C=[N+](/C)[O-])cc1 | -1.3% (inactive) | 
63 | CS(=O)(=O)Oc1ccc2c(c1)O/C(=C\C=C\c1ccccc1)C2=O | 3.8% (inactive) | 
64 | O=C(CN1C(=O)/C(=C\c2ccco2)SC1=S)Nc1ccc(O)cc1C(=O)O | 75.1% (active) | 
65 | O=C(CSc1nc2scc(-c3ccco3)c2c(=O)n1-c1ccccc1)N1CCOCC1 | 4.2% (inactive) | 
66 | O=C(Nc1cccc(NC(=O)c2ccc([N+](=O)[O-])o2)c1)c1ccco1 | 0.6% (inactive) | 
67 | O=C(O)c1cc(-c2ccco2)nc2ccccc12 | 0.1% (inactive) | 
68 | NC(=O)C1=C[C@H](c2ccc(C(F)(F)F)cc2)C[C@H](OCCCCO)O1 | -0.7% (inactive) | 
69 | O=C(/C=C/Nc1cccc(F)c1)c1ccco1 | 1.5% (inactive) | 
70 | CC1=CC(=C(C#N)C#N)c2ccccc2N1C | 146% (inactive) | 
71 | COc1ccc(Nc2nc3ccccc3nc2NS(=O)(=O)c2cccs2)c(OC)c1 | 51.5% (active) | 64.5
72 | CN(/C=C/C(=C/C=[N+](C)c1ccccc1)OCCCS(=O)(=O)[O-])c1ccccc1 | 71.6% (active) | 
73 | O=C1NC(=S)N(C(=O)c2ccc(F)cc2)/C1=C/c1cccnc1 | 4.6% (inactive) | 
74 | CCOC(=O)c1c(-c2ccc(OC)cc2)csc1/N=C/C1C(=O)CCCC1=O | 52.3% (inactive) | 2.2
75 | CC(=O)Oc1ccc2c(c1)O/C(=C\c1ccncc1)C2=O | 106% (active) | 53

Row | SMILES | inhibition (at 20 µM) | inhibition [1] [%]
76 | COc1ccc(CNCCCC(=O)Nc2c(Cl)ccc(C)c2Cl)cc1OC | -0.3% (inactive) | 
77 | CC(C)CNS(=O)(=O)c1cc(C(=O)N2CCOCC2)c(Cl)cc1Cl | 1.1% (inactive) | 
78 | Oc1cccc2ccc(/C=C/c3ccccc3Br)nc12 | 0.6% (inactive) | 
79 | O=C(NN=C1C2CC3CC(C2)CC1C3)c1cccc(S(=O)(=O)N2CCOCC2)c1 | 2.1% (inactive) | 
80 | CCN(CC)c1ccc2c(C)c(Cl)c(=O)oc2c1 | 4.7% (inactive) | 
81 | Cc1cccc(C)c1Nc1nnc(SCC(=O)c2ccc3c(c2)NC(=O)CO3)s1 | 0.2% (inactive) | 
82 | Cc1[nH]c(=O)[nH]c(=O)c1S(=O)(=O)N1CCCC(C(=O)NCCC2=CCCCC2)C1 (configuration not stated) | 0.7% (inactive) | 
83 | CCOC(=O)c1c(NC(=O)CSc2ncn[nH]2)sc(C(=O)NC)c1C | -0.5% (inactive) | 
84 | Cc1nc2c(C(=O)NCc3ccccc3Cl)c[nH]n2c(=O)c1Cl | 49.3% (inactive) | 
85 | CC1(C)NC(=O)N(CC(O)CN(Cc2ccccc2)Cc2ccccc2)C1=O (configuration not stated) | 0.1% (inactive) | 
86 | O=C(O)c1ccccc1N/N=C/c1c(Sc2nnnn2-c2ccccc2)nc2ccccn2c1=O | 80.8% (active) | 54.8
87 | CCN(CC)c1ccc(/C=C/c2cccc[n+]2C)c(OC)c1 | 77.3% (active) | 63.6
88 | CCSC1=N/C(=C\C=C2/Oc3ccccc3N2CC)C(=O)S1 | 109% (active) | 63
89 | COc1cc(C=C(c2nc3ccccc3s2)c2nc3ccccc3s2)ccc1O | 8.2% (inactive) | 
90 | Cc1cc(NC(=S)N(Cc2ccc(Br)cc2)Cc2ccc(C(=O)O)cc2)ccc1Cl | 59.2% (active) | 
91 | COc1cccc(/C=N/NC(=O)c2[nH]c(C)c(C(=O)N/N=C/c3cccc(OC)c3O)c2C)c1O | 4.6% (inactive) | 
92 | O=C(CCN1C(=O)/C(=C\c2ccco2)SC1=S)Nc1ccc(C(=O)O)c(O)c1 | 75.4% (active) | 
93 | Cc1ccc(S(=O)(=O)NC(=O)c2ccc(Br)o2)c(C)c1 | -0.8% (inactive) | 
94 | COc1cc2c(cc1NC(=S)NC(=O)/C=C/c1ccc(OC)c(OC)c1)oc1ccccc12 | 1.2% (inactive) | 
95 | CCOc1ccc(NC(=O)CSc2nc3ccsc3c(=O)n2CCC(=O)O)cc1 | 2.5% (inactive) | 
96 | O=C(Nc1nc(-c2ccccc2)cs1)c1ccccc1F | 0% (inactive) | 
97 | C/C(CC(=O)Nc1ccc(Cl)c(C(F)(F)F)c1)=N\NC(=O)c1ccccc1O | 26.3% (inactive) | 
